Reference: PubChem BioAssay AID463173 (ICCB-Longwood Screening Facility, Harvard Medical School, 2010)
Hit rate of the full screen: of about 52,000 compounds, about 1,700 (3.3%) were called active. No stated cut-off is given here; in the data, active means survival mostly below about 52% (no sharp cut-off); inactive means mostly above about 56%. The entries come from a sample that favours actives as a whole.

These compounds were tested on Wild type (assay: growth inhibition of S. aureus wild type versus tarO mutant, primary screen, teichoic acid synthesis inhibitors, RN4220, OD600 (AID 463173)). Conditions: S. aureus RN4220 wild type/DeltatarO growth, OD600, 18 h, hits give low values, screened at 18.75 µg/mL (by protocol).

| SMILES | survival |
| --- | --- |
| COc1cccc(Cn2c(=O)n(-c3cccc(Cl)c3C)c(=O)c3c4c(sc32)CN(C(C)=O)CC4)c1 | 75% (inactive) |
| O=C(Cc1cccc([N+](=O)[O-])c1)NCc1nc2cccnc2n1Cc1ccc(F)cc1 | 133% (inactive) |
| CCn1cc(S(=O)(=O)c2cc(C)cc(C)c2)c(=O)c2cc(F)c(N3CCCCC3)cc21 | 82% (inactive) |
| O=C(CSc1nc2c(c(=O)[nH]1)CN(Cc1ccc3c(c1)OCO3)CC2)Nc1ccccc1Cl | 81% (inactive) |
| CSc1ccc(CCNC(=O)CCc2c(C)nc3cc(-c4ccccc4)nn3c2C)cc1 | 86% (inactive) |
| CCN1CCN(c2csc3ccc(Br)cc3c2=O)CC1 | 83% (inactive) |
| CCc1nc(Nc2ccc(F)c(Cl)c2)c2c3c(sc2n1)CCCC3 | -1% (active) |
| COc1ccc(CN(CCN)C2CC(C)N(C)CC2C)cc1 (stereo unspecified) | 105% (inactive) |
| CCCN(CCC)CCNC(=O)c1cc(-c2ccc(Br)s2)nc2ccccc12 | 80% (inactive) |
| Cn1c(=O)c2c(nc(NCCc3ccccc3)n2Cc2ccc(Cl)cc2)n(C)c1=O | 74% (inactive) |
| Cc1cc(C)cc(OCC(=O)Nc2ccc(-c3nc4ccccc4s3)cc2)c1 | 88% (inactive) |
| CCC(CC)C(=O)Nc1cc(-c2cn3cccnc3n2)ccc1OC | 117% (inactive) |
| CNC(=O)C(=O)NCC(c1ccc2c(c1)OCO2)N1CCOCC1 (stereo unspecified) | 113% (inactive) |
| Cc1nn2c(-c3ccco3)ccnc2c1-c1ccc(F)cc1 | 75% (inactive) |
| CCOC(=O)c1c(C)n(-c2ccccc2)c2ccc(OC(=O)c3ccccc3)cc12 | 0% (active) |
| CC(=O)c1nn(-c2ccc(OC(F)(F)F)cc2)nc1Nc1ccc(C)cc1 | 96% (inactive) |
| O=C(Nc1ccc(N2CCC(N3CCCCC3)CC2)c(C(=O)O)c1)c1ccccc1 | 70% (inactive) |
| COC(=O)c1cc2oc3ccccc3c2n1Cc1cccc(C)c1 | 3% (active) |
| CC(C)Sc1nc2sc3c(c2c(=O)n1-c1ccccc1)CCCC3 | -2% (active) |
| Cc1ccc(-c2nc3cc(Cl)ccc3o2)cc1NC(=O)c1cc2ccccc2o1 | 72% (inactive) |
| O=C(COc1ccccc1)NCc1ccc2c(c1)CCN2C(=O)c1ccc(Cl)cc1 | 82% (inactive) |
| Cc1cccc(C(=O)NCCc2nc3ccccc3n2CCC(C)C)c1 | 116% (inactive) |
| Cc1ccc(C(=O)NCC(c2ccco2)S(=O)(=O)c2ccccc2)cc1C (stereo unspecified) | 72% (inactive) |

| SMILES | survival |
| --- | --- |
| Cc1ccc(NCc2nc3ccccc3n2CCOc2ccccc2)cc1 | -20% (active) |
| CCOc1ccccc1NC(=O)COC(=O)CC(C)(C)CC1=NS(=O)(=O)c2ccccc2N1 | 63% (inactive) |
| COc1ccc(C2c3c(n(C)c4ccccc34)C(=O)N2CC(=O)Nc2ccc(F)cc2)cc1 (stereo unspecified) | 81% (inactive) |
| CCOc1ccc2nc(Cl)c(CN(Cc3ccco3)C(=O)N(C)C)cc2c1 | 109% (inactive) |
| Cc1cccc(NC(=O)CC2C(=O)OCCN2Cc2ccccc2)c1 (stereo unspecified) | 137% (inactive) |
| COc1ccc(-c2nc(SCC(=O)Nc3ccccc3)c(-c3ccc(F)cc3)[nH]2)cc1OC | 58% (inactive) |
| CCCCn1c(SCC(=O)c2ccccc2)nc2sc3c(c2c1=O)CCCC3 | 62% (inactive) |
| Cc1cccc(NC(=O)CCn2nc(C)c3c(C)n(-c4ccccc4)nc3c2=O)c1C | 65% (inactive) |
| COc1ccc(-c2nc(C)c(CCNC(=O)c3cc(OC)c(OC)c(OC)c3)s2)cc1OC | 57% (inactive) |
| CC(=O)c1cccc(NC(=O)CCCSc2nc(-c3ccco3)cc(C(F)(F)F)n2)c1 | 52% (inactive) |
| COc1ccc(-c2nc(S(=O)(=O)c3ccc(Cl)cc3)c(N3CCCCCC3)o2)cc1 | 64% (inactive) |
| COc1ccc(C(=O)Oc2c(Sc3ccc(C)cc3)c(C)nn2C(C)(C)C)cc1OC | 127% (inactive) |
| Cc1ccc(Cl)cc1NC(=O)CN1C(=O)c2cccc3cccc1c23 | 71% (inactive) |
| CCc1ccc(O)c(C(=O)c2cnc3cc(-c4ccc(C)cc4)nn3c2)c1 | 66% (inactive) |
| CCOC(=O)C1CCN(C(=O)c2ccc(C)cc2)CC1 | 93% (inactive) |
| COc1cccc(OC)c1C(=O)Nc1ccc(-c2nc3ncccc3o2)cc1 | 88% (inactive) |
| Cc1ccc(C(=O)CSc2nc(-c3ccccc3)nc3c2CCCC3)cc1 | 55% (inactive) |
| COc1cccc(NC(=O)Cn2c(=O)ccc3cc(S(=O)(=O)N4CCC(C)CC4)ccc32)c1 | 73% (inactive) |
| CCOc1ccccc1NC(=O)CSc1c(C)cnc2c1c(=O)n(C)c(=O)n2C | 67% (inactive) |
| CC(NCc1ccc2c(c1)OCO2)C(=O)NC1CCCCC1 (stereo unspecified) | 103% (inactive) |
| CC1CCN(CCCNC(=O)c2cc(Sc3ccc(F)cc3)nc3ccccc23)CC1 | 74% (inactive) |
| O=C(CSc1nc2c([nH]c3ccccc32)c(=O)n1-c1ccccc1)NCc1ccc(F)cc1 | 87% (inactive) |
| Cc1ccccc1C(=O)Nc1sc2c(c1C(=O)NCc1ccco1)CCC(C(C)(C)C)C2 (stereo unspecified) | 88% (inactive) |

| SMILES | survival |
| --- | --- |
| CC(C)CCNC(=O)C(=O)Nc1c2c(nn1-c1ccccc1)CS(=O)(=O)C2 | 90% (inactive) |
| CC(=O)NC1Sc2ccccc2N=C1c1ccccc1 (stereo unspecified) | 112% (inactive) |
| Cc1cccc(Cn2c(SCc3ccc(C(=O)NCc4cccs4)cc3)nc3ccncc32)c1 | 84% (inactive) |
| Cc1cccc(NC(=O)C(Cc2ccccc2)n2cccc2)c1C (stereo unspecified) | 84% (inactive) |
| COC(=O)c1ccc(NC(=O)CN2C(=O)c3cccc4cccc2c34)cc1 | 85% (inactive) |
| CC(C)Cc1ccc(S(=O)(=O)Nc2cc3c(cc2N2CCOCC2)n(C)c(=O)c(=O)n3C)cc1 | 63% (inactive) |
| Cc1cc(NC(c2nnc(-c3ccccc3)o2)c2ccccc2F)ccc1Br (stereo unspecified) | 9% (active) |
| CC1CCN(C(=O)c2cccc(Cl)c2)CC1 | 112% (inactive) |
| COc1cc(OC)c(NC(=O)CSc2nccn2C)cc1Cl | 75% (inactive) |
| COCCn1c(C)cc(O)c(C(c2ccccc2)N2CCN(C)CC2)c1=O (stereo unspecified) | 87% (inactive) |
| CCN(CC)C(=O)Cn1c(=O)n(-c2ccc(Cl)cc2)c(=O)c2c3c(sc21)CCC3 | 73% (inactive) |
| Cc1cccc(-c2noc(CN(C(=O)COc3ccc(C(C)C)cc3)C(C)C)n2)c1 | 3% (active) |
| Cc1ccc(Nc2c(-c3ccccc3O)nc3ccc(Br)cn23)cc1 | 101% (inactive) |
| Cc1ccc(-c2nc3ccccn3c2Nc2c(C)cccc2C)o1 | -20% (active) |
| Fc1ccc(C(NCCc2ccccc2)c2nnc(-c3ccccc3Cl)o2)cc1 (stereo unspecified) | 94% (inactive) |
| COc1cccc(OCc2nc3ccccc3n2Cc2ccccc2)c1 | 86% (inactive) |
| Cc1cc(C)n(C(=O)CCCC(=O)O)n1 | 96% (inactive) |
| Cc1cccc(-c2nc3c4ccccc4n(Cc4cccc(Cl)c4)c(=O)n3n2)c1 | 113% (inactive) |
| O=C(Cn1c(C(=O)NC2CCCCC2)cc2sccc21)c1ccccc1 | 136% (inactive) |
| CCCOc1ccc(CNC(=O)Cn2cc3c(n2)-c2c(oc(C(=O)N4CCOCC4)c2C)CC3)cc1 | 96% (inactive) |
| CCn1c(=O)c2cc(C(=O)N3CCN(c4cccc(OC)c4)CC3)sc2c2ccccc21 | 69% (inactive) |
| COC(=O)c1sc2cccc(F)c2c1S(=O)(=O)N1CCN(c2ccccc2OC)CC1 | 47% (inactive) |
| Cc1ccccc1NC(=O)c1c(NC(=O)C(C)Oc2cccc(Cl)c2)sc2c1CCCC2 (stereo unspecified) | 61% (inactive) |

| SMILES | survival |
| --- | --- |
| Cc1c(C(=O)OCC2CCCCC2)[nH]c2c1C(=O)CC(c1ccccc1Cl)C2 (stereo unspecified) | 92% (inactive) |
| CCOC(=O)c1c(NC(=O)c2ccccc2C)sc2c1CCCC2 | -8% (active) |
| CSc1ccccc1NC(=O)C1=CC(c2ccc3c(c2)OCO3)=NS(=O)(=O)N1C | 87% (inactive) |
| CCC(=O)Nc1ccc2c(c1)C(=O)OC2 | 110% (inactive) |
| CCOc1ccc(-n2c(SC(C)C(=O)OC)nc3c([nH]c4ccccc43)c2=O)cc1 (stereo unspecified) | -2% (active) |
| Cc1cn2c(=O)cc(COc3ccccc3NC(=O)c3ccc(Cl)cc3)nc2s1 | 85% (inactive) |
| Cc1ccc2ccc3cc(C(=O)N4CCN(c5ccccc5)CC4)nc3c2[nH]1 | 128% (inactive) |
| Cc1scc(-c2ccccc2)[n+]1CCO | 109% (inactive) |
| COc1ccccc1N1CCN(C(=O)c2cc(-c3ccc(F)cc3)on2)CC1 | 73% (inactive) |
| COc1ccc2sc(N(Cc3cccnc3)C(=O)c3ccco3)nc2c1 | -4% (active) |
| Cc1nc2c(C(=O)NCCc3ccccc3)c[nH]n2c(=O)c1Cc1ccccc1F | -15% (active) |
| O=C(CSc1ncc2c(n1)-c1ccc(Cl)cc1N(Cc1ccccc1)S2(=O)=O)Nc1ccc(F)c(F)c1 | 129% (inactive) |
| O=C(Cc1ccccc1)Nc1c(C(=O)c2ccccc2)oc2ccccc12 | 7% (active) |
| Cc1ccc(NC2=C(CC(=O)O)C(c3ccc(F)cc3)N(c3ccc(C)cc3)C2=O)cc1 (stereo unspecified) | 74% (inactive) |
| O=C(CCN1CCCCC1)Nc1ccccc1 | 110% (inactive) |
| Cc1ccc2[nH]c(CSc3nnc(NC(=O)c4ccccc4C)s3)cc(=O)c2c1 | 72% (inactive) |
| Cc1c(Cl)cccc1-n1c(SCC(=O)NCc2ccccc2)nc2n[nH]c(C)c2c1=N | 134% (inactive) |
| O=C(Nc1ccccc1)c1cccc(N2CCCC2=O)c1 | 110% (inactive) |
| COc1cc(OC)c(NS(=O)(=O)c2c(C(=O)N3CCC(C)CC3)c(C)n(C)c2C)cc1Cl | -1% (active) |
| CSc1nc(Nc2ccc(F)cc2)cc(-c2ccccc2)n1 | -2% (active) |
| Cc1ccc2oc(=O)n(CCNC(=O)Nc3ccccc3Cl)c2c1 | 90% (inactive) |
| COc1cc(CN(CC2CCCO2)C(=O)c2ccc(F)cc2)cc(OC)c1OC (stereo unspecified) | 86% (inactive) |
